Assay outcomes: PubChem, National Center for Advancing Translational Sciences (NCATS)
ELG1 genotoxic: genotoxicity induction in ELG1-luciferase HEK293T cells; AID 504466; HEK293T ELG1-luciferase reporter, luminescence, 16 h; Potency, µM (series often up to 46 µM), for inactives: top-dose activity change, positive = activation, most hits filed as activators; actives 1.3% (n = 330,000); further: % of control where 0% means no effect; nearly all actives have a fitted effect of over 60% in size
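Quantitative HTS format in 1536-well plates. HEK293T ELG1-luciferase reporter cells receive test compound and are incubated 16 hr at 37 °C, 5% CO2; ONE-Glo added, 30 min room temperature, then luminescence read.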
FLuc counter: firefly luciferase modulation, counter-screen for miR-21 project; P08659; purified FLuc, Km substrates, luminescence inhibition; Potency, µM (series often up to 57.5 µM), for the others: at the highest dose activity change, negative = inhibition, actives largely listed as inhibitors; actives 6.9% (n = 360,000);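 further: plate controls were vehicle for no effect and reference inhibitor for full effect; nearly all actives have a fitted effect of over 55% in size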
Target sequence (P08659 whole entry, looked up): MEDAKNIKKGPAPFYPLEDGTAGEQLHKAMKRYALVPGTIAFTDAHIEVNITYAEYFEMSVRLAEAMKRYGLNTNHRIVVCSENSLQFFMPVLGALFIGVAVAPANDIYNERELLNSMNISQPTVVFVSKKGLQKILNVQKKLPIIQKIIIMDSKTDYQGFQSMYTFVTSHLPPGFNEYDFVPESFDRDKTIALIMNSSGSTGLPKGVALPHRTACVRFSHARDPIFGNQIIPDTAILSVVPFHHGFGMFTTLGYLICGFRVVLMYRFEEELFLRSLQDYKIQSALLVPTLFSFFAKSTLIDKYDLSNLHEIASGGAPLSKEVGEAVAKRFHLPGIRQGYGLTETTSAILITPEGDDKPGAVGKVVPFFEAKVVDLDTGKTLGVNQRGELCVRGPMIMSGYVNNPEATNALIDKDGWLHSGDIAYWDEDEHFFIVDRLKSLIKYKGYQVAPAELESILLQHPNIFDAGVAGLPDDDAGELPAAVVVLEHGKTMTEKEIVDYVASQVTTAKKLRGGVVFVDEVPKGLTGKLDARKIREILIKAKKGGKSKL
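Purified P. pyralis luciferase (10nM final) with 10uM D-luciferin and 10uM ATP (Km levels) in 50mM Tris acetate pH 7.5, 10mM Mg acetate, 0.01% Tween-20, 0.05% BSA; qHTS 6-point titration, ~60 µM downward; luminescence read.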
NPC1 promoter act: activators of NPC1 promoter; Huh7 NPC1 promoter luciferase reporter, 24 h; Potency, µM (doses to about 9.22 µM), for the others: top-dose activation, hits mostly activators; actives 2.4% (n = 320,000); AID 485313; further: % of control where 0% means no effect; nearly all actives have a fitted effect of over 60% in size
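Cells: Huh7 expressing luciferase under the NPC1 promoter, 1500/well. Seeded 2 h, compound added, incubated 24 h at 37 °C. Luciferase reagent, 10 min ambient, then luminescence.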
Rab9 prom act: activates the Rab9 promoter; Huh7 Rab9 promoter-luciferase reporter, luminescence, 24 h; Potency, µM (doses to about 9.22 µM), without a hit: at the highest dose activation, negative = inhibition, hits mostly activators; actives 2.8% (n = 320,000); further: % of control where 0% means no effect; nearly all actives have a fitted effect of over 60% in size
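Rab9 promoter-driven luciferase in stably transfected Huh7 cells; 1500 cells/well rested 2 h, exposed to compound in DMSO for 24 h at 37 °C, 5% CO2. Luminescence read 10 min after adding luciferase reagent at ambient temperature.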
ELG1 DNA repair: ELG1-dependent DNA repair inhibition; HEK293T ELG1-luciferase reporter, luminescence, 16 h; DNA damage induced by 5-fluorouridine; Potency, µM (titrated, usually from 46.1 µM), for inactives: at the highest dose activity change, negative = inhibition, usual class: inhibitors; actives 2.3% (n = 330,000); further: on the % scale 0 is the no-effect control and ±100 the full control effect; nearly all actives have a fitted effect of over 55% in size
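5-Fluorouridine DNA damage + compound/DMSO, 2,000 cells/well, 16 h, 37 °C/5% CO2. ONE-Glo, 30 min RT, luminescence. Readout = decrease in reporter signal.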
SMN2 splice enh: increases expression of the SMN2 splice variant. HEK293 SMN2-luciferase splicing reporter, luminescence, 30-36 h. Potency, µM (doses to about 46.1 µM), for the others: at the highest dose activity change, positive = activation, actives largely listed as activators. actives 2.8% (n = 210,000). AID 1458; further: % of control where 0% means no effect; nearly all actives have a fitted effect of over 55% in size
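HEK293 cells carry an SMN2 minigene-luciferase reporter in which exon 7 inclusion puts luciferase in frame. Cells were seeded at 2000 cells/well, attached for 10-12 hours, then exposed to compounds for 30-36 hours at 37C before ONE-Glo luminescence.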
* = called active by the depositor. A selection: hits, their analogues and other compounds. The true share with any hit is near 9.3%. The call rests on the fitted dose curve; in most records, active means well fitted curve in the direction sought with a large enough effect; inconclusive means small, poorly fitted or top-dose-only effect, or another doubt; inactive means no such curve, though single readings can be large; an effect the other way counts as inactive or inconclusive. Potency means the concentration at half of the fitted maximal effect.

Results for C/C(=N\O)c1ccc2c3ccccc3n(C)c2c1 ?
ELG1 genotoxic: inconclusive; FLuc counter: 19µM*; NPC1 promoter act: inconclusive; Rab9 prom act: inconclusive; ELG1 DNA repair: inconclusive; SMN2 splice enh: 40%

How did O=C(Nc1ccc(Cl)cc1C(F)(F)F)c1ccccc1Cl do in these assays?
ELG1 genotoxic: -1%; FLuc counter: inconclusive; NPC1 promoter act: 6%; Rab9 prom act: 18%; ELG1 DNA repair: inconclusive; SMN2 splice enh: 5%

How did Cc1ccc(/C=[N+](\[O-])c2ccccc2C)o1 do in these assays?
ELG1 genotoxic: 1%; FLuc counter: 1%; NPC1 promoter act: 1%; Rab9 prom act: -3%; ELG1 DNA repair: 9%

Results for CCN=c1scc(C)n1/N=C/c1cc(Br)c(O)c(OC)c1 ?
ELG1 genotoxic: 6%; FLuc counter: inconclusive; NPC1 promoter act: 0%; Rab9 prom act: 1%; ELG1 DNA repair: 5.8µM*; SMN2 splice enh: inconclusive

Results for CCNc1nc(SCCOc2ccc(Br)cc2)nc(N(C)C)n1 ?
ELG1 genotoxic: -5%; FLuc counter: 2%; NPC1 promoter act: 0%; Rab9 prom act: -10%; ELG1 DNA repair: inconclusive; SMN2 splice enh: 10%

What do the screens show for `Nc1ccc2ncccc2c1N`?
ELG1 genotoxic: -1%; FLuc counter: inconclusive; NPC1 promoter act: 3%; Rab9 prom act: 1%; ELG1 DNA repair: 10µM*; SMN2 splice enh: -8%

How did COc1ccc(/C=C/c2nc3ccccc3n2Cc2ccc(OC)c(OC)c2)cc1 do in these assays?
ELG1 genotoxic: 2.1µM*; FLuc counter: 0.43µM*; NPC1 promoter act: 1.6µM*; Rab9 prom act: 0.79µM*; ELG1 DNA repair: inconclusive

What do the screens show for `CCOC(=O)c1cc(-c2ccccc2)sc1NC(=O)C(C)Sc1nnc(N)s1` (stereo unspecified)?
ELG1 genotoxic: -5%; FLuc counter: -14%; NPC1 promoter act: -5%; Rab9 prom act: 3%; ELG1 DNA repair: 23µM*; SMN2 splice enh: -26%

Results for CCCCNC(=O)c1ccc2c(c1)ncn2C1CCCC1 ?
ELG1 genotoxic: inconclusive; FLuc counter: 17µM*; NPC1 promoter act: 0%; Rab9 prom act: 4%; ELG1 DNA repair: inconclusive; SMN2 splice enh: 4%

What do the screens show for `Cc1ccc(-n2ncc3c(NCCO)ncnc32)cc1Cl`?
FLuc counter: 6µM*

Results for Cc1ccc(-c2nnc(SCc3ccccc3C#N)o2)cc1 ?
FLuc counter: 0.34µM*; SMN2 splice enh: 2.2µM*

How did CC(=O)c1c(C)[nH]c(C(=O)Nc2cccc3ccccc23)c1C do in these assays?
ELG1 genotoxic: -6%; FLuc counter: -10%; NPC1 promoter act: 1%; Rab9 prom act: 10%; ELG1 DNA repair: -4%

What do the screens show for `CCCCCn1c(N2CCN(c3cccc(Cl)c3)CC2)nc2c1c(=O)[nH]c(=O)n2C`?
ELG1 genotoxic: -8%; FLuc counter: 6%; NPC1 promoter act: -3%; Rab9 prom act: -1%; ELG1 DNA repair: 23µM*; SMN2 splice enh: 21%

How did Cc1cc(C(=O)CSc2nc3ccccc3c(=O)n2C)c(C)n1Cc1ccc2c(c1)OCO2 do in these assays?
ELG1 genotoxic: -10%; FLuc counter: -2%; NPC1 promoter act: -42%; Rab9 prom act: -49%; ELG1 DNA repair: inconclusive; SMN2 splice enh: -59%

Results for N/C(=N\OC(=O)CCCc1ccccc1)c1ccccc1 ?
ELG1 genotoxic: inconclusive; FLuc counter: 4.8µM*; NPC1 promoter act: 9%; Rab9 prom act: 17%; ELG1 DNA repair: 0%

Results for Cc1ccc(NC(=O)Cn2cc(S(=O)(=O)N3CCCC3)c(S(=O)(=O)N3CCCC3)c2)cc1F ?
FLuc counter: -12%

Results for Cn1c(NC(=O)CC(C)(C)C)cc(=O)n(C)c1=O ?
ELG1 genotoxic: 0%; FLuc counter: 1%; NPC1 promoter act: 0%; Rab9 prom act: -2%; ELG1 DNA repair: 18%; SMN2 splice enh: -1%

Results for O=C1C2C3C=CC(CC3)C2C(=O)N1/N=C/c1ccc(O)c(O)c1 (stereo unspecified) ?
ELG1 genotoxic: 13%; FLuc counter: inconclusive; NPC1 promoter act: -15%; Rab9 prom act: -15%; ELG1 DNA repair: 26%; SMN2 splice enh: inconclusive

Results for CCN(CC)C(=O)c1cc2c(=O)n3cccc(C)c3nc2s1 ?
ELG1 genotoxic: 0%; FLuc counter: inconclusive; NPC1 promoter act: 27%; Rab9 prom act: inconclusive; ELG1 DNA repair: inconclusive

Results for CN(Cc1nccn1C)C(=O)c1ccc2nc(Cc3ccccc3F)oc2c1 ?
ELG1 genotoxic: inconclusive; FLuc counter: 13µM*; NPC1 promoter act: 15%; Rab9 prom act: inconclusive; ELG1 DNA repair: inconclusive

What do the screens show for `CCN(CC)S(=O)(=O)c1ccc(N2CCOCC2)c(NC(=O)C(=O)c2c(-c3ccccc3)cc3ccccn23)c1`?
ELG1 genotoxic: -10%; FLuc counter: 0%; NPC1 promoter act: 1%; Rab9 prom act: 8%; ELG1 DNA repair: inconclusive; SMN2 splice enh: 16%

What do the screens show for `Cc1ccc(Cl)c(OCC(=O)Nc2ccccc2C(=O)NC2CC2)c1`?
ELG1 genotoxic: -6%; FLuc counter: 3%; NPC1 promoter act: -3%; Rab9 prom act: -6%; ELG1 DNA repair: -4%

Results for CSc1nc(N)n2nc(-c3ccc(Cl)cc3)cc2n1 ?
ELG1 genotoxic: inconclusive; FLuc counter: 0.67µM*; NPC1 promoter act: 2µM*; Rab9 prom act: 1.6µM*; ELG1 DNA repair: inconclusive

How did O=C(CSc1nc2ccccc2[nH]1)c1ccco1 do in these assays?
ELG1 genotoxic: inconclusive; FLuc counter: 17µM*; NPC1 promoter act: inconclusive; Rab9 prom act: 4µM*; ELG1 DNA repair: inconclusive; SMN2 splice enh: inconclusive

How did CCCOc1ccc(N/C=C/C(=O)c2ccc(OC)c(OC)c2)cc1 do in these assays?
ELG1 genotoxic: 1%; FLuc counter: inconclusive; NPC1 promoter act: -5%; Rab9 prom act: 0%; ELG1 DNA repair: -16%

How did CN(C)/N=C/c1c(O)ccc2ccccc12 do in these assays?
ELG1 genotoxic: 0%; FLuc counter: inconclusive; NPC1 promoter act: -2%; Rab9 prom act: -3%; ELG1 DNA repair: 4%; SMN2 splice enh: -33%

How did Cc1ccc(S(=O)(=O)/N=S(\C)CC2CC2(Cl)Cl)cc1 (stereo unspecified) do in these assays?
ELG1 genotoxic: 2%; FLuc counter: -1%; NPC1 promoter act: -26%; Rab9 prom act: -3%; ELG1 DNA repair: 0%; SMN2 splice enh: -2%
